Bioassay records (PubChem)
ALDH1A1 block: blocks purified human ALDH1A1 activity; P00352; Purified ALDH1A1, NADH fluorescence, propionaldehyde substrate; Potency, µM (top dose mostly 75.3 µM), for inactives: at the highest dose activity, negative = inhibition, hits mostly inhibitors; 220,000 compounds, 7.3% hits; AID 1030; active means well fitted inhibition curve with a large enough effect, not every such curve was filed as active; inconclusive means small, poorly fitted or top-dose-only effect, or another doubt; inactive means no such curve, though single readings can be large or run the other way;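 further: potency means the concentration at half of the fitted maximal effect; plate controls were no enzyme wells and a reference inhibitor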
Target sequence (P00352 whole entry, looked up): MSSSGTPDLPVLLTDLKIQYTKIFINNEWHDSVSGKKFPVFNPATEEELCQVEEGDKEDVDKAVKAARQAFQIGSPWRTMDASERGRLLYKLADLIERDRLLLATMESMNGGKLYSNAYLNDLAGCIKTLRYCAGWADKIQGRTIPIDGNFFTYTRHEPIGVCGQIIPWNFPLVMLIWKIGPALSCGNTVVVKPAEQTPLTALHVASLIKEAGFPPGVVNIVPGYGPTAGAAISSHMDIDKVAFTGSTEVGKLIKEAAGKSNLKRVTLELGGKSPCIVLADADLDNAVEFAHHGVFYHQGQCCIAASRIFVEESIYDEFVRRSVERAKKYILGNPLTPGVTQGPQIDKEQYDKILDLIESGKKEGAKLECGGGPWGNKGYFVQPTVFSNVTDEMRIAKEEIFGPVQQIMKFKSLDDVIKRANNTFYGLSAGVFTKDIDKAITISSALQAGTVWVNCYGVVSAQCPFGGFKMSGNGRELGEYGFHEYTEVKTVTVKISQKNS
IMPase inh: membrane-permeable compound that blocks inositol monophosphatase; AID 901; 120,000 tested, under 10 active; P97697; inhibition (IP1 accumulation), % at 46.1 µM; CHO-M1 cells, IP1 accumulation, HTRF TR-FRET ratio; active means well fitted curve in the direction sought with a large enough effect in the signal ratio, not every such curve was filed as active; inconclusive means small, poorly fitted or top-dose-only effect, or a change in a side signal; inactive means no such curve, though single readings can be large or run the other way; the % refers to the signal ratio;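 further: cells stimulated with carbachol in lithium chloride buffer; plate controls were DMSO basal wells for no effect and reference inhibitor wells for full effect; higher means more IMPase inhibition seen as more IP1 and lower FRET ratio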
Target sequence (P97697 whole entry, looked up): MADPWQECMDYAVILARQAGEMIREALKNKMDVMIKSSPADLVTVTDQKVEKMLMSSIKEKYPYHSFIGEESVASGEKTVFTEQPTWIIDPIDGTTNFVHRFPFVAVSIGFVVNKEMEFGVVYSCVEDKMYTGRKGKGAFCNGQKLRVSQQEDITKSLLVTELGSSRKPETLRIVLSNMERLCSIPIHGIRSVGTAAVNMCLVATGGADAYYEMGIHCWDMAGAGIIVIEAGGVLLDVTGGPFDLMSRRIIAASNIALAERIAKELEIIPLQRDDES
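The IP-One HTRF competitive assay in carbachol-stimulated CHO-M1 cells quantifies cellular IP1. Compounds spanned up to 46 uM final, and activity is expressed as AC50 from concentration-response fits of the ratio and donor data.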
IMPase Li inh: IMPase inhibition in cells with lithium potentiation. CHO-M1 cells, IP1 TR-FRET (IP-One), carbachol + lithium. Potency, µM (series often up to 59.4 µM), for the others: top-dose activity, negative = IMPase inhibition, usual class: inhibitors. 210,000 compounds, 0.35% hits;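 further: IP1 builds up when IMPase is blocked and the TR-FRET signal falls; potency means the concentration at half of the fitted maximal effect; plate controls were basal vehicle for no effect and high inhibitor control for full effect; nearly all actives have a fitted effect of over 50% in size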
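CHO-M1, 2000 cells/well, 16–30 h culture; cpd + low Li+, 30 min 37C; lysis with d2-IP1/Eu-anti-IP1 Ab, 10 min RT; TR-FRET 665/620 ratio and 620 channel; AC50 via Hill.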
HttQ103 aggreg: reduces HttQ103-GFP aggregates in PC12 cells | PC12 HttQ103-GFP aggregates, Acumen cytometry, 40 h | Potency, µM (series often up to 46.1 µM), for inactives: at the highest dose activity change, negative = inhibition, hits mostly inhibitors | 220,000 compounds, 1.1% hits | AID 1688; further: potency means the concentration at half of the fitted maximal effect; on the % scale 0 is the no-effect control and ±100 the full control effect; nearly all actives have a fitted effect of over 60% in size
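Aggregates are detected as GFP objects 1–25 µm with signal 6 STDEV over background in lysates of induced PC12 cells. These carry Huntingtin exon 1 with 103 glutamines fused to GFP under an ecdysone promoter; compounds titrated.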
HTT ATP protect: Huntington cell model cytoprotection by ATP luminescence. Potency, µM (series often up to 56.4 µM), for the others: cytoprotection (ATP increase), hits mostly activators. 230,000 compounds, 0.14% hits. PC12 HTT-Q103 induced, cytoprotection, ATP luminescence, 40 h. AID 1471; further: potency means the concentration at half of the fitted maximal effect; % of control where 0% means no effect; nearly all actives have a fitted effect of over 45% in size
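ATP quantification (ATPlite) reports survival of PC12 cells in which tebufenozide, 100 nM final, switches on Htt exon 1 with 103 glutamines linked to GFP; compounds are titrated.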
HPGD inh: HPGD (human) dehydrogenase inhibition; Potency, µM, without a hit: top-dose activity change, negative = inhibition, usual class: inhibitors; P15428; 150,000 compounds, 4.3% hits; purified HPGD, NADH fluorescence kinetic, PGE2 substrate; AID 894; active means well fitted inhibition curve with a large enough effect, not every such curve was filed as active; inconclusive means small, poorly fitted or top-dose-only effect, or another doubt; inactive means no such curve, though single readings can be large or run the other way; further: potency means the concentration at half of the fitted maximal effect; on the % scale 0 is the no-effect control and ±100 the full control effect
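NADH formation kinetics: reaction with 30 uM PGE2 and 1 mM NAD+ (final), 20 nM enzyme, Tris-HCl pH 8 with Tween 20, after 15 min compound preincubation at room temperature. Fluorescence change, last versus first of five reads.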
An asterisk follows results filed as active; ? = inconclusive; nt = not tested or not shown; [ ] = remark or other dose. Rows were chosen to be rich in hits. Some 9.4% of all compounds tested hit in one or more screens of this group. Unless noted, the call rests on the fitted dose curve; in most records, active means well fitted curve in the direction sought with a large enough effect; inconclusive means small, poorly fitted or top-dose-only effect, or another doubt; inactive means no such curve, though single readings can be large; an effect the other way counts as inactive or inconclusive.

SMILES | ALDH1A1 block | IMPase inh | IMPase Li inh | HttQ103 aggreg | HTT ATP protect | HPGD inh
COCCN(CCOC)C(=O)c1ccc(Cc2nc3ccccc3[nH]2)cc1 | -8% | nt | nt | nt | nt | -12%
Cn1cccc1Cc1nnc(SCC(=O)Nc2ccccc2F)n1CCc1ccccc1 | 25µM* | 2 | 11% | 12% | 11%[10 µM] | -14%
Cc1cccc(-c2cc(C(=O)Nc3ccc4c(c3)OCCO4)c3ccccc3n2)c1 | -12% | 6 | 4%[38.3 µM] | -5% | -19% | -16%
CN(C)C(=O)c1ccc(-c2ccc3ncnc(Nc4ccccc4)c3c2)cc1 | ? | nt | 15% | nt | -103% | nt
CC1CCc2c(sc(NC(=O)CCCn3cnc([N+](=O)[O-])n3)c2C(N)=O)C1 (stereo not drawn) | -13% | nt | 2% | 1% | -19% | nt
CC(=O)N1CCC(=NNc2ncc(C(F)(F)F)cc2Cl)CC1 | 16µM* | nt | 4% | 14% | -6% | nt
CCOc1c(Br)ccc2c1sc1nc[nH]c(=O)c12 | 3% | -4 | nt | 11µM* | 11%[10 µM] | nt
Cc1c(Cl)cccc1NC(=O)CNCc1ccccc1F | 0% | nt | -1% | 8% | 16%[10 µM] | nt
C=CCNC(=O)c1ccc2nc(-c3ccccc3)c(-c3ccccc3)nc2c1 | ? | 19 | -6%[38.3 µM] | 0% | -15% | ?
COc1cc(-c2cccc([C@H]3[C@@H]4C=CC[C@@H](C)[C@@H]4C(=O)N3Cc3ccccc3)c2)cc(OC)c1OC | ? | nt | 18% | nt | nt | -9%
O=[N+]([O-])c1ccc(NC(=S)NCc2ccncc2)cc1 | 11µM* | nt | 8% | -26% | 0% | nt
CN(Cc1nc(-c2ccccn2)no1)S(=O)(=O)c1ccc(Cl)cc1 | ? | 0 | 4%[38.3 µM] | -18% | 5% | 25µM*
COc1ccc([N+](=O)[O-])cc1NC(=S)Nc1ccccc1 | ? | 8 | 3%[38.3 µM] | 24% | 7%[10 µM] | -28%
O=C(Nc1ccc(Cl)cn1)c1cc2ccccc2o1 | -6% | 14 | 17%[38.3 µM] | 3% | 1%[10 µM] | -19%
Cc1ccc(/C=[N+](\[O-])c2ccc(N(C)C)cc2)c2nsnc12 | 1.1µM* | nt | 107% | 11µM* | -162% | nt
O=C(O)c1ccccc1NCc1ccncc1 | ? | 5 | -1%[38.3 µM] | -1% | 1% | ?
COc1ccc(Cl)cc1-c1n[nH]c(=S)o1 | ? | ? | 6.3µM* | -19% | -11% | ?
C=C(COC)C1=CCC(C(=O)OC)(C(=O)OC)[C@@H](C[N+](=O)[O-])c2ccccc21 | -11% | nt | 18% | nt | 13% | -2%
CC1CC(C)(C)NC(=S)S1 (stereo not drawn) | 13µM* | 0 | 4%[38.3 µM] | 1%[9.22 µM] | -21% | 22µM*
CCCn1[nH]cc(SC)c(=O)c1=O | 22µM* | 9 | -1%[38.3 µM] | 4% | -2% | -6%
S=c1[nH]cc(Cc2ccccc2)s1 | 10µM* | nt | -3% | 14% | nt | 20µM*
COc1cccc(NC(=S)NCCc2ccccn2)c1 | -11% | nt | 9% | 9% | 4% | nt
C=C(C)Cn1cnc2c(oc3nc4c(cc32)CCCC4)c1=O | 1µM* | nt | nt | 7%[9.22 µM] | 7%[10 µM] | nt
CCOC(=O)C1CCN(C(c2cc3ccc(C)c(C)c3[nH]c2=O)c2nnnn2C2CCCCC2)CC1 (stereo not drawn) | 20µM* | 6 | -12%[38.3 µM] | -4% | -8%[10 µM] | -23%
O=C(O)[C@H]([C@H]1NCCS1)N1C(=O)c2ccccc2C1=O | nt | nt | nt | nt | 6%[10 µM] | nt
SMILES | ALDH1A1 block | IMPase inh | IMPase Li inh | HttQ103 aggreg | HTT ATP protect | HPGD inh
O=C(/C=C/c1ccc(O)cc1)c1ccccc1O | 20µM* | nt | 25% | nt | -249% | ?
c1ccc2[nH]c(CN3CCCCCC3)nc2c1 | -4% | 6 | 11%[38.3 µM] | -7% | 8%[1.9 µM] | -17%
Cc1ccc(SCCC(=O)NCc2ccco2)cc1 | -14% | -2 | 21%[38.3 µM] | 9% | -13% | 28µM*
Cc1ccc(S(=O)(=O)NCCC(=O)NCc2ccc3c(c2)OCO3)cc1C | 7.9µM* | -2 | ? | 3% | -7% | -3%
O=C(c1cc(-c2ccccc2)on1)N1CCCC1 | -1% | -9 | 17%[38.3 µM] | -19% | 0%[0.074 µM] | ?
O=C(c1cc2cc(Cl)ccc2oc1=O)N1CCCC1 | -10% | -6[0.369 µM] | -1% | 2% | -7%[0.074 µM] | -21%
CN(C)C(=O)c1ccc(-c2cncnc2N2CCNCC2)cc1 | 11% | nt | 21% | nt | 5% | nt
CC1(C)CC(=O)C(Sc2nnc(-c3ccc(O)cc3)n2CC2CCCO2)C(=O)C1 (stereo not drawn) | 19µM* | 3 | -11%[38.3 µM] | 14% | 15% | -12%
Cc1ccc(C(NC(=O)N2CCOCC2)=C(Cl)Cl)cc1F | 0.11µM* | -2 | 25%[38.3 µM] | 15% | -2%[4.97 µM] | -15%
N=C(N)SCc1cccc2c(=O)cc(-c3ccccc3)oc12 | -9%[13.5 µM] | nt | 24% | nt | 13%[10 µM] | -11%
CC(C)(Oc1ccc(Cl)cc1)C(=O)Nc1ccc(-c2nc3ncccc3o2)cc1 | nt | -3 | nt | nt | nt | nt
CCOC(=O)CNC(=O)c1ccc(C#CC2(O)CCCCC2)cc1 | 3% | nt | 1% | -14% | nt | -1%
O=C1CC(Sc2nnc(-c3ccccc3)o2)C(=O)N1c1ccccc1 (stereo not drawn) | 1.8µM* | ? | ? | ? | -93% | 22µM*
Fc1ccc(C(c2nnnn2C2CCCC2)N2CCN(Cc3ccccc3)CC2)cc1 (stereo not drawn) | ? | 23 | nt | 12% | -9% | nt
Cc1ccc(C(=O)CSc2nnc(-c3ccc4[nH]c(C)c(C)c4c3)o2)cc1C | 1.4µM* | -7 | 17%[38.3 µM] | 10% | 5% | -8%
CCC(CC)c1nnc(NC(=O)c2cc([N+](=O)[O-])ccc2N2CCCCC2)s1 | 7.9µM* | nt | 7% | 5% | -1%[10 µM] | -20%
CCOc1cc(/C=N/NC(=O)c2cc(-c3cccc(OC)c3)n[nH]2)ccc1O | ? | nt | nt | nt | nt | -25%
CC(C)Cc1nnc(NS(C)(=O)=O)s1 | 25µM* | ? | -24%[38.3 µM] | 2% | -24% | -19%
COc1ccc(C(=O)/C=C/c2ccc(OC)c(O)c2)c(F)c1 | 4% | 4 | -1% | -6% | 10%[10 µM] | 32µM*
COC(=O)/C(C#N)=C/c1c(-c2ccccc2)nc2n1CCS2 | 1.4µM* | nt | nt | -8%[9.22 µM] | 7%[10 µM] | nt
O=C(c1cc([N+](=O)[O-])cc([N+](=O)[O-])c1)N1CCN(Cc2ccc3c(c2)OCO3)CC1 | ? | nt | ? | -12% | -25% | nt
